TGFb SMAD3 inh: TGF-b pathway inhibition. Potency, µM (series often up to 46.1 µM), inactives show at the highest dose activity, negative = inhibition, actives largely listed as inhibitors. AID 588855. HepG2 CAGA-GFP TGF-b/SMAD3 reporter, GFP fluorescence, 18 h; TGF-beta stimulated, 500 pg/mL final. 410,000 tested, 1.2% active; also: potency is read from the fitted curve at half-maximal effect; % is scaled to controls: 0 for no effect and ±100 for the full control effect; nearly all actives have a fitted effect of over 65% in size
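Using HEPG2 CAGA-GFP reporter cells at 1000 cells/well, we pinned test compounds, stimulated with recombinant TGF-beta (500 pg/mL final) and measured total well GFP after 18 h.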
DT40 TDP1 no CPT: qHTS for Inhibitors of human tyrosyl-DNA phosphodiesterase 1 (TDP1): qHTS in cells in absence of CPT; DT40 Tdp1-/- hTDP1 cells, no CPT, ATP luminescence, 48 h; Potency, µM (series often up to 46.2 µM), for inactives: at the highest dose activity change, negative = growth inhibition, usual class: inhibitors; 420,000 tested, 15% active; AID 686978, 2013; also: potency is read from the fitted curve at half-maximal effect; % is scaled to controls: 0 for no effect and ±100 for the full control effect; nearly all actives have a fitted effect of over 55% in size
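No-CPT arm: Tdp1-/-;hTDP1 DT40 cells (400/well) plus compounds, incubated ≥48 hr at 37 °C. Readout CellTiter-Glo luminescence.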
DT40 TDP1 CPT: DT40-hTDP1 cell growth loss with CPT; Potency, µM (series often up to 46.2 µM), without a hit: top-dose activity change, negative = growth inhibition, hits mostly inhibitors; 420,000 tested, 12% active; chicken DT40 Tdp1-/-;hTDP1 cells + 20 nM CPT, ATP luminescence, 48 h; also: potency is read from the fitted curve at half-maximal effect; % is scaled to controls: 0 for no effect and ±100 for the full control effect; nearly all actives have a fitted effect of over 55% in size
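Chicken DT40 Tdp1-/- cells complemented with human TDP1, 400 cells/well, exposed to compounds plus 20 nM camptothecin for at least 48 h at 37 C; viability read as ATP content by CellTiter-Glo luminescence.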
IL-1B inflam inh: inflammasome signaling inhibition, IL-1 beta readout | THP-1 LPS/ATP IL-1B secretion, AlphaLISA, 16 h; hits give low values | activity change, % at 57.5 µM | 360,000 tested, 4.7% active | AID 743279; in the data active = activity change below about -50%; inconclusive = mostly about -30% to -49%; also: % is scaled to controls: 0 for no effect and ±100 for the full control effect
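Secreted IL-1B measured by AlphaLISA bead assay after 16 h compound exposure of THP-1 cells; compounds (final up to 57.5 uM) added 1 h before LPS (250 ng/mL) and ATP (1.25 mM) stimulation; lower signal means less secretion.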
TDP1 inh: TDP1 (human) enzyme inhibition; recombinant TDP1, AlphaScreen DNA substrate cleavage; Potency, µM (top dose mostly 130 µM), without a hit: at the highest dose activity change, negative = inhibition, most hits filed as inhibitors; 350,000 tested, 0.28% active; AID 485290; also: potency is read from the fitted curve at half-maximal effect; % is scaled to controls: 0 for no effect and ±100 for the full control effect; nearly all actives have a fitted effect of over 40% in size
Target sequence (Q9NUW8 whole entry, looked up): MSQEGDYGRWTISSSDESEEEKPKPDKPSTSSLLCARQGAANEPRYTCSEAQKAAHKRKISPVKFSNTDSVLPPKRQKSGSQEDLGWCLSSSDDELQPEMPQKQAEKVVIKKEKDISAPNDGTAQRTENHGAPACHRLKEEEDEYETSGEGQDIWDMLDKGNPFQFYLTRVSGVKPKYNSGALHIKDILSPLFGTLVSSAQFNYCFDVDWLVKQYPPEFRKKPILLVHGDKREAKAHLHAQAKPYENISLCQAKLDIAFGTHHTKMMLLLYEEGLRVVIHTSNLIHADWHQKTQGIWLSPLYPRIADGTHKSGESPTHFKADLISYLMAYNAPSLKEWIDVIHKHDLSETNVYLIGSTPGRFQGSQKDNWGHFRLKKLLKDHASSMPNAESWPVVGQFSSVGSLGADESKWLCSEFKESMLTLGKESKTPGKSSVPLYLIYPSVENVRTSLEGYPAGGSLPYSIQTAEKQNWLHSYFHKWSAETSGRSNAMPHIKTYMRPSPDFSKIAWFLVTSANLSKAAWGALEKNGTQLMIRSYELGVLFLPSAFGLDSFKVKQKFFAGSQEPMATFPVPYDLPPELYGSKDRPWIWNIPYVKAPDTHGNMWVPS
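Recombinant E. coli-expressed Tdp1 (1 nM) preincubated with compound 15 min at RT, then 5'-biotin/3'-phosphotyrosine-FITC DNA substrate (15 nM) added for 5 min. AlphaScreen beads (10 ug/ml) added, 10 min RT; tyrosine-FITC cleavage read as signal loss.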
HepG2 tox: HepG2 cytotoxicity, counter-screen for TGF-b inhibitors | HepG2 CAGA-GFP viability, ATP luminescence, 18 h | Potency, µM (doses to about 46.1 µM), for inactives: at the top dose activity change, negative = cytotoxicity, most hits filed as cytotoxic | 410,000 tested, 0.76% active | AID 588856; also: potency is read from the fitted curve at half-maximal effect
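CellTiter-Glo luminescence gave cytotoxicity after 18 hours at 37 degrees C. The cells were HepG2 CAGA-GFP in 1% FBS DMEM, stimulated with 500 pg/mL TGF-beta after compound addition. %Activity was normalised to no-cell wells (complete cell-killing) and DMSO (no toxicity), and curves were fitted and classified.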
The depositor's hits bear a star; ? = inconclusive; / = no result given; ! = not active in a repeat; [ ] = dose if it differs, or a comment. An excerpt weighted towards active compounds, which were near 19% of everything screened. Unless noted, calls follow the shape of the dose curve; as a rule, active = well fitted curve in the direction sought with a large enough effect; inconclusive = small, poorly fitted or top-dose-only effect, or another doubt; inactive = no such curve, though single readings can be large; an effect the other way counts as inactive or inconclusive.

SMILES	TGFb SMAD3 inh	DT40 TDP1 no CPT	DT40 TDP1 CPT	IL-1B inflam inh	TDP1 inh	HepG2 tox
O=C(c1ccccc1)c1coc2ccc(O)c(Cl)c12	-19%	-9%	-24%	-12	-3%	-14%
CCCn1cc(S(=O)(=O)c2cccc(Cl)c2)c(=O)c2cc(F)c(N3CCOCC3)cc21	?	?	?	/	7%	-2%
Cc1ccc(S(=O)(=O)N2CCCCC2C)cc1[N+](=O)[O-] (stereo not drawn)	-4%	15µM*	12µM*	-7	3%	9%
Cc1ccc(S(=O)(=O)Nc2ccccc2CNc2cccc(C)n2)cc1	0%	16µM*	?	10	4%	-21%
COc1ccc(C(=O)NCCN2CCOCC2)cc1OC	-18%	5%	-2%	15	3%	4%
Cc1ccccc1OCC(=O)Nc1ccccc1C(=O)NC1CC1	-19%	21µM*	?	-5	-13%[0.505 µM]	-14%
Cc1cccc(-n2cnc(C(=O)N/N=C\c3ccc(Br)cc3)c2)n1	-1%	-11%	4%	-13	1%	1%
CCN1/C(=C\C=C2\C(=O)N(C)C(=S)N2C)Sc2ccccc21	8%	?	-5%	20	0%	-17%
CCOC(=O)[C@H](CCc1ccccc1)N[C@H]1CCc2ccccc2N(CC(=O)O)C1=O	9%	21µM*!	?	10	9%	12%
Cn1cnc(S(=O)(=O)N2CCCC(C(=O)Nc3ccc(OC(F)(F)F)cc3)C2)c1 (stereo not drawn)	23%	?	?	/	-1%	7%
Oc1[nH]c2ccccc2c1N=Nc1nc(Nc2ccccc2)nc(N2CCOCC2)n1	33%	1.8µM*	-105%	?	-1%	-5%
CC(C)Sc1ccc(C(=O)Nc2ccc(F)cc2F)cn1	-1%	23µM*	?	-6	-1%	-15%
COc1cccc(Cn2c(-c3nonc3NC(C)=O)nc3ccccc32)c1	2%	13µM*	13µM*	/	5%	-26%
COc1ccc(CCn2c(N)c(C(=O)NCc3ccco3)c3nc4ccccc4nc32)cc1OC	?	16µM*	23µM*	-20	4%	-48%
COc1ccc(CCNC(=O)c2ccc3c(c2)ncn3-c2ccc(C(C)C)cc2)cc1OC	?	18µM*	10µM*	/	3%	-38%
COc1ccc(-n2sc3ccccc3c2=O)cc1	20µM*	2.9µM*	3.7µM*	-106*	/	13µM*
COc1cccc(N(Cc2nnc3n2CCCCC3)C(=O)Nc2cccc(Cl)c2)c1	-1%	-19%	-23%	/	0%	-12%
CCOC(=O)N1CCN(C(=O)c2ccc(CNS(=O)(=O)c3ccc(C)cc3)cc2)CC1	-8%	-26%	-29%	40	5%	9%
O=C(CCc1nc2ccccc2c(=O)[nH]1)Nc1cccc(S(=O)(=O)N2CCCCC2)c1	-2%	21µM*	?	-3	0%	0%
Cc1ccc(CC(=O)NCc2nc(-c3ccccc3)no2)cc1	-16%	-20%	1%	/	1%	-22%
CC(C)C(=O)NC(=S)Nc1ccc(S(=O)(=O)NC2CCCCC2)cc1	-19%	-26%	?	4	2%	-25%
Cc1ccc(N2CC(NC(=O)C3CCCC3)CC2=O)cc1 (stereo not drawn)	2%	-12%	-18%	/	3%	-7%
COCCN(C(=O)COC(=O)/C=C/c1ccco1)c1c(N)n(Cc2ccccc2)c(=O)[nH]c1=O	4%	-9%	-7%	5	25µM*	-3%
CCN(CC(=O)Nc1ccccc1OC)CC(=O)Nc1ccccc1C(F)(F)F	-7%	?	?	16	-3%	-22%
Cn1c(CCN2CCCCC2)nc2cc(NS(=O)(=O)c3ccccc3)ccc21	?	?	?	-50*	-1%	4%
SMILES	TGFb SMAD3 inh	DT40 TDP1 no CPT	DT40 TDP1 CPT	IL-1B inflam inh	TDP1 inh	HepG2 tox
COc1ccc(Cl)cc1NC(=O)Cc1coc2c(C)c(C)ccc12	?	?	?	/	0%	-28%
CCn1c(SCC(=O)Nc2ccc(NC(C)=O)cc2)nc2c1c(=O)n(C)c(=O)n2C	-14%	?	-1%	9	/	-16%
O=C(Cc1ccccc1Cl)Nc1cccnc1	20%	12%	-18%	19	-4%	4%
O=C(/C=C/c1ccc(Br)cc1)c1ccco1	?	16µM*	7.3µM*	-108*	4%	-60%
Cc1csc(=O)n1CC(=O)OCC(=O)Nc1ccc(C(N)=O)cc1	22%	6.5µM*	-7%	0	-13%	5%
COc1cc(C(c2sc3nc(C)nn3c2O)N2CCC3(CC2)OCCO3)cc(OC)c1OC (stereo not drawn)	-4%	16µM*	16µM*	6	2%	-7%
C/C=C\C(=O)Nc1cccc(C2=NOC3(C2)C[C@@H](C(N)=O)N(C(=O)CC(c2ccccc2)c2ccccc2)C3)c1 (stereo partly drawn)	?	16µM*	?	-23	4%	5%
COc1ccc(/C=N/NC(=O)c2nn(C)cc2Br)cc1CSCc1ccco1	6%	?	?	0	7%	-4%
COc1ccc(S(=O)(=O)N2CCCCC2)cc1NC(=O)C1CC(=O)N(Cc2ccco2)C1 (stereo not drawn)	-6%	1%	0%	-1	-11%	11%
O=C1c2cccc(OCC(=O)N3CCCc4ccccc43)c2CCN1Cc1ccc(Br)cc1	0%	18µM*	18µM*	-22	0%	-2%
CC(C)(C)c1cnnn1-c1ccc(C=O)cc1	-3%	-6%	-20%	13	0%	-3%
Cc1ncc(CN2CCCC(C(=O)Nc3ccc(-c4cccc(F)c4)cc3)C2)cn1 (stereo not drawn)	0%	?	15µM*	-87*	6%	-29%
CCn1cc(CNCc2ccc(OCC(O)CN(C)Cc3ccccc3)cc2)cn1 (stereo not drawn)	-9%	?	?	0	5%	-22%
CCOc1ccc(NS(=O)(=O)c2ccc(NC(=S)NC(C)=O)cc2)cc1	16%	23µM*	23µM*	34	0%	-16%
CN(C)c1ccnc2sc(C(N)=O)c(N)c12	-7%	?	1.6µM*	-66*	0%	-1%
NC(=O)c1ccsc1NC(=O)COC(=O)c1cccnc1Cl	-2%	-10%	13%	2	-7%	-2%

Screening data: PubChem BioAssay, National Center for Advancing Translational Sciences (NCATS)
